Drawing on PubChem BioAssay (NCATS), this text covers outcome for 40 molecules.

Records with an inconclusive call do not appear. Active and inactive are the calls of the source. The call rests on the fitted dose curve; in most records, active means well fitted curve in the direction sought with a large enough effect in the signal ratio; inconclusive means small, poorly fitted or top-dose-only effect, or a change in a side signal; inactive means no such curve, though single readings can be large or run the other way; the % refers to the signal ratio.

Tumor necrosis factor (Homo sapiens), sequence (P01375 whole entry, looked up): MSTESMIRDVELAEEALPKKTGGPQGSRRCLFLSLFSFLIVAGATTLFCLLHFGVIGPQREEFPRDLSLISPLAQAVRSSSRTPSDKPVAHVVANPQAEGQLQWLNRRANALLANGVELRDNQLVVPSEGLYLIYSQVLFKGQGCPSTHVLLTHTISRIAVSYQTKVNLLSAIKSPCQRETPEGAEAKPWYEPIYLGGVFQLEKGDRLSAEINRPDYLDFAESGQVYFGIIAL

The experiment concerns the target Tumor necrosis factor (Homo sapiens) (UniProt P01375). Description: qHTS assay to identify small molecules that stimulate Tumor Necrosis Factor-alpha (TNF-alpha) secretion (AID 651757). The settings on record: Human cells, HTRF 665/615 ratio; series mostly up to 92.2 µM. An excerpt: National Center for Advancing Translational Sciences [NCATS]
NIH Chemical Genomics Center [NCGC]
National Institutes of Environmental Health Sciences [NIEHS]
National Toxicology Program [NTP]
Tumor Necrosis Factor-alpha (TNF-alpha), a secreted cytokine, plays an important role in inflammatory diseases and immune disorders. TNF-alpha, a 17 kDa cytokine, is mainly secreted by activated macrophages and monocytes in response to several inflammatory and immunological stimuli. To study the effect of environmental chemicals on TNF-alpha secretion, a homogeneous TNF-alpha assay was developed using Time Resolved fluorescence (HTRF) technology based on Time Resolved Fluorescent Resonance Energy Transfer (TR-FRET) (Leister et al., Current Chemical Genomics, 5:21-29, 2011). This assay allows measuring TNF-alpha secreted from the cells in a 1536-well plate format.
THP-1 cells were dispensed at 3000 cells/5ul/well in 1536-well white solid plates. After addition of 23 nl of compound, positive controls and DMSO only, the assay plates were incubated at 37 C for 17 hrs, followed by addition of 5 uLof mixture of cryptate labeled and XL665 labeled anti-TNF-alpha antibodies. After the assay plates were incubated at room temperature for 3 hr, the plates were measured by an EnVision plate reader.
For orientation: Quantitative high-throughput screening tests each substance at several concentrations.
Turning to `C(CCOCC1CO1)COCC1CO1` (stereo not given), the outcome was inactive. The value for `Nc1ccc([N+](=O)[O-])cc1[N+](=O)[O-]` was “inactive”. The value for `O=[N+]([O-])c1ccc(O)c([N+](=O)[O-])c1` was “inactive”; that for `CC(=O)[O-].CC(=O)[O-].CC(=O)[O-].[Cr+3]` was “inactive”; that for `C=CC(=O)OCC(C)C` was “inactive”. The value for `BrCCc1ccccc1` was “inactive”. With `O=[N+]([O-])c1cc(Cl)c(Cl)c(Cl)c1`, the result was inactive. The value for `COC(=O)Nc1cccc(OC(=O)Nc2cccc(C)c2)c1` was “inactive”.

Regarding `CC(C)[N+](=O)[O-]`, the outcome was inactive.

Turning to `O=[N+]([O-])c1cccc(O)c1`, the outcome was inactive. Regarding `N#CC(Cl)(Cl)Cl`, the result was inactive. In the case of `C=CCCl`, the result was inactive. The value for `CC(C)C#N` was “inactive”; that for `C=CC(=O)OCC(CC)CCCC` (stereo not given) was “inactive”; that for `Clc1ccc(C(c2ccccc2Cl)C(Cl)(Cl)Cl)cc1` (stereo not given) was “inactive”.

With `[O-][Cl+2]([O-])O`, the result was inactive. On to `CCCBr`, for which the result was inactive. The value for `O=c1ccc(=O)[nH][nH]1` was “inactive”.

With `COc1c(C(C)(C)C)cc([N+](=O)[O-])c(C)c1[N+](=O)[O-]`, the outcome was inactive. The value for `N#CC(O)c1ccccc1` (stereo not given) was “inactive”; that for `Cc1cccc(C)c1N` was “inactive”; that for `OC[P+](CO)(CO)CO` was “inactive”.

In the case of `CCCCOC(C)=O`, the result was inactive. The value for `CC(=O)NNc1ccccc1` was “inactive”; that for `Clc1ccc(C(Cl)(Cl)Cl)c(Cl)c1` was “inactive”. The value for `O=[N+]([O-])c1ccccc1CCl` was “inactive”. The value for `C=CC#N` was “inactive”. As to `CCCCCCCCCCCCCl`, the outcome was inactive. On to `O=[N+]([O-])c1ccc2c3c(cccc13)CC2`, for which the outcome was inactive. The value for `Oc1cc(Cl)cc(Cl)c1` was “inactive”; that for `Nc1ccccc1-c1ccccc1` was “inactive”; that for `CCCCC#N` was “inactive”. The value for `N#CCc1ccccc1` was “inactive”. The value for `CC(C)(C)C(O)(CCc1ccc(Cl)cc1)Cn1cncn1` (stereo not given) was “inactive”; that for `O=C(O)C(Br)Br` was “inactive”. Turning to `Nc1c(Cl)cc([N+](=O)[O-])cc1Cl`, the result was inactive. The value for `Cc1coc2c1CCC(C)C2` (stereo not given) was “inactive”. The value for `ClC(Cl)(Cl)C(Cl)(Cl)Cl` was “inactive”; that for `O=[N+]([O-])c1c(Cl)c(Cl)c(Cl)c(Cl)c1Cl` was “inactive”; that for `C=CC(=O)OC` was “inactive”.
